In all, about 360,000 compounds went through this assay and about 1,800 (0.5%) were called active. The list comes from a sample in which actives are over-represented; it also holds similar structures and randomly drawn compounds. A number with no mark means an inactive call.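 How the source made its calls: active means mean inhibition of at least 75% with every replicate also reaching 75%; inconclusive means mean inhibition at least 75% but some replicate below; inactive means mean inhibition below 75%.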
Test: reduction of Shn3 3'UTR firefly luciferase signal, primary screen, Schnurri-3 inhibitor project, cell-based, Clone20 osteoblasts, set 2 (AID 588674);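 further: 0% = median of neutral control wells and 100% = pilot-screen positive control compound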
Conditions: Clone20 osteoblast Shn3 3'UTR firefly luciferase, 24 h; at 12.5 µM; active compounds read high

SMILES	inhibition
CN1OC[C@@H]2CN(C(=O)c3cccc4ccccc34)[C@H](c3ccc(N4CCCCC4)cc3)C[C@@H]21	-9.07%
COc1ccc(CNc2nccs2)cc1	-11%
CC(C)OC(=O)c1ccc(NCc2cc(O)ccc2O)cc1Cl	95.7% (active)
CNS(=O)(=O)c1cccc(C(=O)OCCCC(=O)c2ccccc2)c1	41.8%
C[C@H]1CN([C@@H](C)CO)C(=O)CCCn2cc(nn2)CO[C@@H]1CN(C)S(=O)(=O)c1cccs1	-17.2%
COCCN(CCOC)c1nc(N)c2c(N)nc3c(c2c1C#N)CC(=O)N3Cc1ccc(Cl)cc1	-5.44%
CC(=O)N1c2ccc(S(=O)(=O)N3CCC(C(=O)N4CCN(c5ccccc5)CC4)CC3)cc2CC1C (stereo unspecified)	74.2%
O=C(NC1=CC(=O)c2ccccc2C1=O)c1ccccc1	93.6% (active)
Cn1c(SCC(=O)N2CCCc3ccccc32)nc2ccccc2c1=O	86.2% (active)
O=C(CSc1nnnn1-c1ccccc1)NCc1ccco1	4.12%
COc1ccc(SCc2noc(C(=O)NCC3CCCO3)c2C(=O)O)cc1 (stereo unspecified)	5.13%
COc1ccc(CC(N)c2csc(NC(=O)Cc3ccccc3)n2)cc1 (stereo unspecified)	-16.8%
Cn1c2ccc(F)cc2c2nnc(NN)nc21	-1.82%
COc1cc(C(=O)OCCCN2CCOCC2)cc(OC)c1OC	8.18%
CCOc1cc(/C=N/Nc2cc(C)nc3ccc(C)cc23)ccc1O	-7.54%
CCn1nc(C(=O)Nc2ccc(N3CCOCC3)cc2)c2ccccc2c1=O	5.09%
Cn1c2c(c(=O)n(C)c1=O)C1c3ccccc3OCC1C(C)(C)O2 (stereo unspecified)	-0.463%
CC(=O)N1CCCc2cc(S(=O)(=O)N3CCCC(C(=O)N4CCN(c5cccc(Cl)c5)CC4)C3)ccc21 (stereo unspecified)	93% (active)
Oc1c(CN2CCCC2)cc(COCc2ccccc2)c2cccnc12	86% (active)
CC(C)N(C(=O)[C@H]1C[C@H](CC(=O)NC(C)(C)C)C(=O)N2CCc3c([nH]c4ccc(Cl)cc34)[C@]12C)C(C)C	26.9%
Cc1cccc(-n2ncc3c(=O)[nH]c(SCC(=O)Nc4cc(C)on4)nc32)c1	-22.6%

SMILES	inhibition
COC(=O)c1sccc1-n1cccc1C(=O)C(=O)N1CCCCC1	2.95%
CC12CCC(=O)C=C1CCC1C2C(O)CC2(C)C1CCC2(O)C(O)CO (stereo unspecified)	4.53%
C=CCn1c(C)cc(C2=NNC(=NCC)SC2)c1C	91% (active)
Cc1cc(C)c(S(=O)(=O)N2CCCC2CNC(=O)c2ccc3c(c2)OCO3)c(C)c1 (stereo unspecified)	7.24%
CCOC(=O)c1cnc2nc(SCc3ccccc3Cl)[nH]n2c1=O	-11.4%
Cc1ccc(COc2ccc(C(=O)NN)cc2)cc1	-0.097%
CNC(=O)c1nnn(-c2ccccc2)c1C(=O)NC	-6.31%
Cc1ccc(NC(=O)c2sccc2C)cc1[N+](=O)[O-]	-83.1%
CC1(C)CC(=O)C=C(c2cccc3c2Oc2ccccc2S3)C1	22.5%
O=C(CN1C(=O)NC2(CCOc3ccccc32)C1=O)Nc1cccc([N+](=O)[O-])c1 (stereo unspecified)	89.4% (active)
FC(F)(F)c1cccc(-c2nc(COc3ccc(Cl)cc3Cl)no2)c1	6.45%
CC1(C(=O)NS(=O)(=O)Cc2cccc(Cl)c2)CCN1C(=O)Cc1ccc(Cl)cc1Cl (stereo unspecified)	18.9%
O=C(Nc1ccccc1Cl)/C(Cl)=C(\Cl)S(=O)c1ccccc1 (stereo unspecified)	97.6% (active)
COc1cc(CNc2ncnc3c2ncn3[C@H]2CN(Cc3cccs3)C[C@@H](CO)O2)cc(OC)c1OC	-5.77%
COc1ccc(-c2csc3ncnc(N4CCN(S(=O)(=O)c5ccccc5C#N)CC4)c23)cc1	-3.1%
Cc1ccc(C)c(NC(=O)CSc2nnc(Cc3cccn3C)n2-c2ccc(F)cc2)c1	7.47%
Cc1cccc2sc(N(CCCN(C)C)C(=O)CCS(=O)(=O)c3ccccc3)nc12	70.2%
NS(=O)(=O)c1ccc(CNC(=S)NC(=O)c2ccco2)cc1	93.5% (active)
COc1ccccc1NC(=S)N1CCN(C(c2ccccc2)c2ccccc2)CC1	13.3%
CCCCNc1nc2c(c(=O)n(C)c(=O)n2C)n1Cc1cccc(OC)c1	86.7% (active)
COC(=O)CC(CC(=O)OC)n1cccc1	-11.6%

SMILES	inhibition
CCN(CC)c1ccc(/C=N/Nc2nc(C)cc(C)n2)c(O)c1	89.4% (active)
CN(C)C(=O)CCc1ccc2c3c([nH]c2c1)[C@]1(C)[C@@H](C(=O)N2CCOCC2)C[C@H](CC(=O)NCCc2ccccn2)C(=O)N1CC3	-11.8%
CCc1nnc(NC(=O)CCN(c2ccc(C)cc2)S(=O)(=O)c2ccccc2)s1	-20.5%
O=C(O)C(=Cc1ccc([N+](=O)[O-])cc1)CCc1ccccc1	-2.04%
O=C(NN=Cc1ccc2c(c1)CCC2)c1ccccc1O	-68.8%
C=CCOc1ccccc1NC(=O)CN1C(=O)CNC1=O	-14.9%
O=C(NC(=S)Nc1ccc(Br)cc1F)C1CCCCC1	-15.2%
Cc1cccc(C(=O)Nc2nnc(S(=O)(=O)N3CCCCCC3)s2)c1	-6.34%
Cc1cc(C)n(CCC(=O)N2CCN(S(=O)(=O)c3ccc(C)c(C)c3)CC2)n1	-21.5%
C/C(CC1CC(C)(C)OC1=O)=N/Nc1nc(-c2ccccc2)cs1 (stereo unspecified)	-73.7%
COc1ccc(/C=C/C(=O)c2c(O)cc(OC)cc2OC)cc1	-43.5%
COc1ccc(CN2CCOC2=O)cc1OC	15.9%
CC1(C)CC(N2CCN(C(c3ccccc3)c3ccccc3)CC2)=CC(=[N+]2CCCCC2)C1	88.3% (active)
COc1ccc(NC(=O)CN2C(=O)NC(C)(c3ccccc3)C2=O)cn1 (stereo unspecified)	-47.7%
Cc1cccc(CN2CCC(CNC(=O)Nc3ccc(F)c(Cl)c3)CC2)c1	31.4%
c1ccc(CNc2ncnc3[nH]ncc23)cc1	14.2%
CC(=O)N1CCCc2cc(S(=O)(=O)CCC(=O)N3CCN(c4ccccc4)CC3)ccc21	-3.7%
COc1ccc(OC)c(NC(=O)c2cc(-c3cc(F)ccc3OCC3CCCO3)n[nH]2)c1 (stereo unspecified)	86.3% (active)
C[C@H](NC(=O)c1[nH]cnc1C(=O)Nc1nccs1)c1ccccc1	-5.6%

Reference: PubChem BioAssay AID588674 (Broad Institute, 2011)
